Results filed as inconclusive are left out. A number with no mark means an inactive call. Active and inactive are the calls of the source. Calls come from the whole dose curve; as a rule, active = well fitted cell-killing curve with a large enough effect; inconclusive = small, poorly fitted or top-dose-only effect, or effect the other way; inactive = no such curve, though single readings can be large or run the other way.

The source of these data is PubChem BioAssay (NCATS).
Potency is the fitted concentration of half-maximal effect.

The nature of this assay: Quantitative High-Throughput drug screen in 47 multiple myeloma cell lines against the NCATS MIPE library collection: ARP1_JJKsccF8 cell viability assay (AID 1918928; note: nearly all actives have a fitted effect of over 40% in size). To be noted: ARP1 myeloma cells viability, CellTiter-Glo ATP, 48 h; series mostly up to 45.8 µM; viability: at the top concentration. An excerpt:
PI: Beverly A. Mock Ph.D.
Laboratory of Cancer Biology and Genetics,
Center for Cancer Research, National Cancer Institute,
National Institute of Health, Bethesda, Maryland
Drug resistance and disease progression are common in multiple myeloma (MM) patients, underscoring the need for new therapeutic combinations. […] We hypothesized that effective combinations would reduce MYC expression and enhance p16 activity. […] These preclinical data identify potentially useful drug combinations for evaluation in drug-resistant MM and reveal potential mechanisms of combined drug sensitivity.
Described herein is the primary MIPE qHTS used to cherrypick compounds. Validated compounds were then further tested for potential synergistic activiy.
[1] Peat TJ, Gaikwad SM, Dubois W, Gyabaah-Kessie N, Zhang S, Gorjifard S, Phyo Z, Andres M, Hughitt VK, Simpson RM, Miller MA, Girvin AT, Taylor A, Williams D, D'Antonio N, Zhang Y, Rajagopalan A, Flietner E, Wilson K, Zhang X, Shinn P, Klumpp-Thomas C, McKnight C, Itkin Z, Chen L, Kazandijian D, Zhang J, Michalowski AM, Simmons JK, Keats J, Thomas CJ, Mock BA. Drug combinations identified by high-throughput screening promote cell cycle transition and upregulate Smad pathways in myeloma. Cancer Lett. 2023 Aug 1;568:216284. doi: 10.1016/j.canlet.2023.216284. Epub 2023 Jun 24. PMID: 37356470; PMCID: PMC10408729.
SEQUENCE No. (e.g., 1, 2, 3, etc.); […] (e.g., Cells, Incubation, Reagent, etc.); VALUE and DESCRIPTION.
1; Cells; 5 uL; white, solid bottom 1536-well Greiner assay plate.
2; Compounds; 23 nL; Kalypsis pin tool (Wako USA) equipped with a 1536-well pin head to transfer to the assay plates.
3; Incubation; 48 hours; 37C incubation.
4; Reagent;5uL; CellTiter Glo (Promega).
5; Detector; 425V; Luminescence; Viewlux PerkinElmer.
NOTES (numbers refer to Sequence numbers above)
1. The cell-based screening methods employed in this study were like those previously published. Briefly, the corresponding myeloma cell lines were screened in 1,536-well plates with 500 cells, 5-uL per well for inhibition of cell viability (assessed by measuring ATP levels with CellTiterGlo).
2. NCATS MIPE 4.0 library of approved and investigational drugs were added using the Kalypsis pin tool. Wells treated with DMSO only for 100% viability and media only cells for 0% viability were used as controls.
3. The assay plates were covered and incubated for 48 hours in a 37C, 5% CO2 incubator with controlled humidity.
4. After 48 hours, CellTilter-GloTM luminescent substrate mix (Promega) reagent was added to the assay plate and plates we incubated for 5 min at room temperature.
5. Signal was measured as median relative luminescence units on a ViewLux (PerkinElmer) multiplate reader.
[1] Heske CM, Davis MI, Baumgart JT, Wilson K, Gormally MV, Chen L, Zhang X, Ceribelli M, Duveau DY, Guha R, Ferrer M, Arnaldez FI, Ji J, Tran HL, Zhang Y, Mendoza A, Helman LJ, Thomas CJ. Matrix Screen Identifies Synergistic Combination of PARP Inhibitors and Nicotinamide Phosphoribosyltransferase (NAMPT) Inhibitors in Ewing Sarcoma. Clin Cancer Res. 2017 Dec 1;23(23):7301-7311. doi: 10.1158/1078-0432.CCR-17-1121. Epub 2017 Sep 12. PMID: 28899971; PMCID: PMC6636827.
(In ATP-based viability assays light output follows the ATP content of the culture.)
As for `CCOC(=O)C1=C[C@]2(CC)CCCN3CCc4c(n1c1ccccc41)[C@@H]32`, the Potency was 20.9 µM (active).
On the same count and under the same terms, the same measure for `COc1ccc(C2=N[C@H](c3ccc(Cl)cc3)[C@H](c3ccc(Cl)cc3)N2C(=O)N2CCNC(=O)C2)c(OC(C)C)c1`: 16.6 µM (active); for `CCOC(=O)N1CCC(=C2c3ccc(Cl)cc3CCc3cccnc32)CC1`: 20.9 µM (active); for `COc1ccccc1[C@H](c1cccc2ccccc12)[C@@](C)(C#N)C(=O)N1CCC(c2cccc(C(F)(F)F)c2)CC1`: 8.33 µM (active).
Consider `CC1(C)Cc2c(-c3ccccc3)c(-c3ccc(Cl)cc3)c(CC(=O)O)n2C1`, for which the Potency was 23.5 µM (active).
Consider `N#CC[C@H](C1CCCC1)n1cc(-c2ncnc3[nH]ccc23)cn1`, for which the viability (commonly a read-out of living cells in per cent, often relative to untreated cells) is 79.6%.
Take `COc1cc2c(cc1OC)CN(CCc1ccc(NC(=O)c3cccc4c(=O)c5cccc(OC)c5[nH]c34)cc1)CC2`: the “viability” value is 91.5%.
On to `NS(=O)(=O)c1cc2c(cc1Cl)NC=NS2(=O)=O`, for which the “viability” value was 117%.
Same read-out and setting: to `c1ccc([C@H]2CN3CCSC3=N2)cc1` belongs 106%.
Turning to `Cc1cc([C@@H](C)Nc2ccccc2C(=O)O)c2nc(N3CCOCC3)cc(=O)n2c1`, the Potency is 0.481 µM (active).
In the case of `CNC[C@H](O)c1cccc(O)c1`, the “viability” value is 115%.
Consider `CC(c1cc2ccccc2s1)N(O)C(N)=O` (stereo not given), for which the “viability” value is 94.1%.
Still for that read-out and setting: the same measure for `CCCCNc1cc(C(=O)O)cc(S(N)(=O)=O)c1Oc1ccccc1`: 103%.
Turning to `Nc1nc2[nH]cc(CCc3ccc(C(=O)N[C@@H](CCC(=O)O)C(=O)O)cc3)c2c(=O)[nH]1`, the Potency was 0.418 µM (active).
As to `CC(=O)Oc1ccccc1C(=O)O`, the “viability” value was 96.1%.
In the case of `Cc1ccc(N(CC2=NCCN2)c2cccc(O)c2)cc1`, the Potency was 29.6 µM (active).
As for `C[C@]12CC[C@H](O)CC1=CC[C@@H]1[C@H]2CC[C@]2(C)C(c3cccnc3)=CC[C@H]12`, the “viability” value is 103% [at 23.2 µM].
`CCC(C)N(C)C(=O)c1cc2ccccc2c(-c2ccccc2Cl)n1` (stereo not given): the Potency was 0.296 µM (active).
Turning to `Nc1ccc(S(=O)(=O)Nc2ccnn2-c2ccccc2)cc1`, the “viability” value is 122%.
The same measure, in the same setting: the same measure for `O=C(O)CCc1ccc(NCc2cccc(Oc3ccccc3)c2)cc1`: 110%; for `O=C(C=Cc1ccc(/C=C/C(=O)Nc2ccc(C3=NCCN3)cc2)cc1)Nc1ccc(C2=NCCN2)cc1`: 99.6%; for `Cc1cc(SCc2sc(-c3ccc(C(F)(F)F)cc3)nc2C)ccc1OCC(=O)O`: 104%.
Still for that read-out and setting: to `NC(=O)c1cnccn1` belongs 99.2%.
`Cc1cc(C=c2sc3nc4ccccc4n3c2=O)c(C)n1-c1ccccc1`: the Potency is 6.62 µM (active).
The same measure, in the same setting: to `NNCCc1ccccc1` belongs 20.9 µM (active).
On to `CNC(=O)c1ccc(N2C(=S)N(c3ccc(C#N)c(C(F)(F)F)c3)C(=O)C2(C)C)cc1F`, for which the “viability” value is 91.3%.
Turning to `O=C1CCC(N2C(=O)c3ccccc3C2=O)C(=O)N1` (stereo not given), the Potency was 0.0662 µM (active).
Turning to `COc1ccc([C@@H]2CC(=O)c3c(O)cc(O[C@@H]4O[C@H](CO[C@@H]5O[C@@H](C)[C@H](O)[C@@H](O)[C@@H]5O)[C@@H](O)[C@H](O)[C@@H]4O)cc3O2)cc1O`, the Potency result is “inactive”.
The same measure, in the same setting: to `Oc1cccc(-c2nc(N3CCOCC3)c3oc4ncccc4c3n2)c1` belongs 0.0241 µM (active); to `CC[C@H](Nc1ncnc2nc[nH]c12)c1nc2cccc(F)c2c(=O)n1-c1ccccc1`, 20.9 µM (active); to `CCCn1c(=O)c2[nH]c(C34CC5CC3C[C@@H](C5)C4)nc2n(CCC)c1=O`, 9.35 µM (active).
As to `OC(CCN1CCCCC1)(c1ccccc1)C1CC2C=CC1C2` (stereo not given), the “viability” value is 110%.
As for `O=C(Nc1cccnc1)N1CCC(Cc2cccc(Oc3ccc(C(F)(F)F)cn3)c2)CC1`, the Potency is 18.7 µM (active).
As for `NC(=O)C1CCCc2c1[nH]c1ccc(Cl)cc21` (stereo not given), the “viability” value is 90.5%.
As for `NC(=O)c1ccc(-c2nc(-c3ccc4c(c3)OCCO4)c(-c3ccccn3)[nH]2)cc1`, the Potency was 4.18 µM (active).
Take `CC(C)C[C@H](NC(=O)[C@@H](O)[C@H](N)Cc1ccccc1)C(=O)O`: the Potency was 16.6 µM (active).
Regarding `CCCC(CCC)C(=O)O`, the “viability” value is 101%.
In the case of `CCn1cc(C(=O)O)c(=O)c2cc(F)c(N3CCNC(C)C3)c(F)c21` (stereo not given), the “viability” value is 104%.
`NC(N)=NC(=O)c1nc(Cl)c(N)nc1N`: the “viability” value is 117%.
On the same count and under the same terms, the same measure for `CC(C)OC(=O)C1=CN(C(=O)c2ccc(F)c(F)c2)CC(C)(C)c2c1[nH]c1ccccc21`: 93.1%.
